Data from PubChem BioAssay AID1851 (National Center for Advancing Translational Sciences (NCATS), 2009).
“And” between values parts separate entries of the source, which are not always exact repeats. Equal values may be shown once. In all, about 16,000 compounds went through this assay and about 5,700 (36%) were called active. Inconclusive results (about 24%) are left out. Calls follow the shape of the dose curve; as a rule, active = well fitted curve in the direction sought with a large enough effect; inconclusive = small, poorly fitted or top-dose-only effect, or effect the other way; inactive = no such curve, though single readings can be large or run the other way. The list shows a part of the results.

What follows are compounds tested against Cytochrome P450 1A2 (Homo sapiens) (UniProt P05177) (assay: Cytochrome panel assay with activity outcomes). Conditions: recombinant CYP, pro-luciferin dealkylation, luminescence, p450-cyp1a2; series mostly up to 57.1 µM; activity, negative = inhibition: at the top concentration.
% is scaled to controls: 0 for no effect and ±100 for the full control effect.

Sequence of Cytochrome P450 1A2 (Homo sapiens) (P05177 whole entry, looked up): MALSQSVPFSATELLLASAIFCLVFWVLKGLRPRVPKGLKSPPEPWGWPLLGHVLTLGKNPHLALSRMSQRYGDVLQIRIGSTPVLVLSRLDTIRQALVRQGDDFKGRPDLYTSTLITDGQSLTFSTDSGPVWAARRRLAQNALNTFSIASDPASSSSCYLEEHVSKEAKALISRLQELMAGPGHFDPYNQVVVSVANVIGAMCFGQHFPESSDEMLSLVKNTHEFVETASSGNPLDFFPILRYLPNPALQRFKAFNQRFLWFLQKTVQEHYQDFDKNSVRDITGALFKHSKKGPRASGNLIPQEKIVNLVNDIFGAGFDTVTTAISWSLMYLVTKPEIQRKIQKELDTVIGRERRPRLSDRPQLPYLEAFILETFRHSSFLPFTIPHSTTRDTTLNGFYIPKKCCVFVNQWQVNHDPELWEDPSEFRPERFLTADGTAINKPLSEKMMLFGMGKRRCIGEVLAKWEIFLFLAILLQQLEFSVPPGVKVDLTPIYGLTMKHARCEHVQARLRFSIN

Row | SMILES | activity, negative = inhibition | AC50
1 | COC(=O)CN(c1ccc(OC)cc1)S(=O)(=O)c1c(C)noc1C | -12.5% (inactive) | 
2 | CN(C)S(=O)(=O)Oc1cccc(C(=O)Nc2ccccc2Cl)c1 |  | 2 µM (active)
3 | COc1ccc2[nH]cc(CCNc3nc(-c4ccccc4OC)nc4ccccc34)c2c1 |  | 6.31 µM (active)
4 | O=C(NCCN1CCN(Cc2ccccc2)CC1)C1CC(=O)N(C2CCCC2)C1 (stereo not given) | -4.83% (inactive) | 
5 | O=C(Cc1ccccc1)N/N=C/c1ccccc1OCc1ccc(Cl)cc1 |  | 2.24 µM (active)
6 | Oc1ccccc1-c1nnc(-c2ccc(C(F)(F)F)cc2)o1 |  | 5.01 µM (active)
7 | CCCC1CCC(c2ccc(C(N)=O)cc2)CC1 (stereo not given) | 8.51% (inactive) | 
8 | CC1(C)C(=O)C(c2ccccc2)=C2CN3C(=O)N(CCc4ccccc4)C(=O)C3(Cc3ccc(C(F)(F)F)cc3)C=C21 (stereo not given) | -12.9% (inactive) | 
9 | CCOc1ccc(NCc2nnc(SCc3ccccc3Cl)n2-c2ccccc2)cc1 |  | 7.08 µM (active)
10 | CCOC(=O)Cn1nc(C)n(-c2ccc(C)cc2)c1=O | -15.3% (inactive) | 
11 | N#CCSc1nc2cc(C(=O)N3CCCC3)ccc2c(=O)n1Cc1ccccc1 |  | 15.8 µM (active)
12 | CCOc1ccc(/C(O)=C2/C(=O)C(=O)N(CCOCCO)C2c2cccnc2)cc1 (stereo not given) | -14.1% (inactive) | 
13 | CCOC(=O)c1cnc2ccc(C)cc2c1Sc1ccccc1C(=O)OC |  | 3.55 µM (active)
14 | O=C(c1cccc(F)c1)N1CCC[C@@]2(CCN(c3ccccc3)C2)C1 | 0.314% (inactive) | 
15 | FC(F)(F)c1cnc(N2CCC(=NOCc3ccc(Cl)cc3)CC2)c(Cl)c1 | -7.97% (inactive) | 
16 | CCOC(=O)c1c(-c2ccccc2)nc2ccc(Cl)cn12 |  | 2.51 µM (active)
17 | O=[N+]([O-])c1cc2c(cc1C=Nc1ccccc1)OCO2 |  | 2.82 µM (active)
18 | COc1cccc(CNCc2ccc(SC)cc2)c1OC |  | 15.8 µM (active)
19 | CC(C)CN1CCC2(CC1)CCN(C(=O)c1cc(C(F)(F)F)cc(C(F)(F)F)c1)CC2 | -4.57% (inactive) | 
20 | COc1ccc(C2/C(=C(/O)c3ccccc3)C(=O)C(=O)N2c2ccccn2)c(OC)c1 (stereo not given) | -28.1% (inactive) | 
21 | COc1ccc(S(=O)(=O)N(CCc2ccccc2)CC(=O)N2CCOCC2)cc1 | -25.1% (inactive) | 
22 | C[C@@H](c1ccccc1)N1C(=O)[C@H]2[C@@H]3[C@H](O)[C@H](O)CC(=O)[C@H]3CC[C@H]2C1=O | 6.67% [at 11.4 µM] (inactive) and -2.18% [at 11.4 µM] (inactive) | 

Row | SMILES | activity, negative = inhibition | AC50
23 | CCC(=O)Nc1ncnc2ncn(C(=O)CC)c12 | -5.19% [at 11.4 µM] (inactive) | 
24 | Cc1cc(Cc2c(C)c(C)c(Cc3cc(C)cc(C(C)(C)C)c3O)c(C)c2C)c(O)c(C(C)(C)C)c1 | 4.96% [at 2.29 µM] (inactive) | 
25 | O=C(c1ccco1)N1CCC2(CC1)CCN(c1ccc(-c3ccccc3)cc1)CC2 | -28.9% (inactive) | 
26 | CCOC(=O)CSc1cc(=O)n(C)c2cc(Cl)ccc12 |  | 1.26 µM (active)
27 | C/C=C\C1=C(CO)[C@H](O)[C@H]2O[C@H]2[C@H]1O | -3.7% [at 11.4 µM] (inactive) | 
28 | CNC(=S)N1N=C(c2ccc(OC)cc2)CC1c1ccc(N(C)C)cc1 (stereo not given) |  | 10 µM (active)
29 | CC(C)=CCC/C(C)=C/CO/N=C1/C[C@@H](O)[C@@H](O)[C@@H]2[C@H]3C(=O)N(c4ccc(F)cc4F)C(=O)[C@@H]3CC[C@H]12 | -0.361% [at 11.4 µM] (inactive) | 
30 | Cc1ccc2c(C)nc(Nc3nc(CSc4nc5ccccc5[nH]4)cc(=O)[nH]3)nc2c1 |  | 11.2 µM (active)
31 | CC1CCN(C(=O)CSc2nc3cccnc3n2C)CC1 |  | 20 µM (active)
32 | COCCn1c(=O)c(C)nc2cnc(N3CCN(C)CC3)nc21 |  | 15.8 µM (active)
33 | Cc1noc(C)c1-c1nccc(NCc2cccnc2)n1 |  | 0.158 µM (active)
34 | O=C(NNC(=S)NC(=O)c1cccnc1)c1ccccc1 | 15.3% (inactive) | 
35 | C[N+]1(NCC[N@@+]2(C)CCc3ccccc3C2)CCCCC1 | -12.7% [at 11.4 µM] (inactive) | 
36 | COc1cccc(CN2C(=O)N(C(C)C)C(N(O)C(=O)NC(C)C)C2(C)C)c1OC (stereo not given) | 0.393% (inactive) | 
37 | CCOC(=O)c1[nH]c(C)c(C)c1C |  | 0.501 µM (active)
38 | CN(C)Cc1ccccc1-c1cc(N(C)Cc2ccco2)ncn1 |  | 15.8 µM (active)
39 | O=C(O)c1nn(-c2ccccc2-c2n[nH]c(=O)[nH]c2=O)c(=O)[nH]c1=O | -21.2% [at 11.4 µM] (inactive) | 
40 | NCC[C@H](N)C(=O)O | -8.87% [at 2.29 µM] (inactive) | 
41 | Cn1cc([N+](=O)[O-])c(C(=O)Nc2cc(Oc3cccnc3)cc([N+](=O)[O-])c2)n1 |  | 11.2 µM (active)
42 | COc1ccccc1CNC(=O)CCCn1c(=O)c2ccccc2n(CC(=O)NC2CCCC2)c1=O | 0.328% (inactive) | 
43 | CN1CCN(c2ncc3nc(-c4cccc(C#N)c4)c(=O)n(CCC#N)c3n2)CC1 | -11.5% (inactive) | 
44 | CCOC(=O)C(C)(C)[C@H](O)C(C)C | -1.66% [at 11.4 µM] (inactive) | 

Row | SMILES | activity, negative = inhibition | AC50
45 | O=C(c1ccco1)N1CCC2(CCCN(c3ccccc3)C2)CC1 | 6.83% (inactive) | 
46 | CCc1ccc2c(c1)c(N=NC1=NC(=O)CS1)c(O)n2CC |  | 1.41 µM (active)
47 | CN(Cc1ccco1)C(=O)C1CCC(=O)N1Cc1ccc(F)cc1 (stereo not given) | 17.4% (inactive) | 
48 | C[N+](C)(C)CCOC(=O)CCC(=O)OCC[N+](C)(C)C | -4.51% (inactive) | 
49 | C=CC(=O)NC(C)(C)Cc1ccccc1 | -14.6% (inactive) | 
50 | CO[C@H]1COC(=O)C/C=C\[C@@H](C)COC(=O)[C@H]2CCCN2C(=O)C/C=C\[C@H]1C | 4.01% [at 11.4 µM] (inactive) | 
51 | CN(C)C(=O)Oc1cccc([N+](C)(C)C)c1 | -8.88% [at 25.6 µM] (inactive) | 
52 | O=C(/C=C/c1ccc(Cl)cc1)Nc1ccc(N2CCCCC2)cc1 | -7.34% (inactive) | 
53 | c1ccc2sc(NC3=NCN(C4CCCCCC4)CN3)nc2c1 | -20.1% (inactive) | 
54 | CCOc1ccc(NC2=NCC(=O)N2Cc2cccs2)cc1 |  | 22.4 µM (active)
55 | O=[N+]([O-])c1ccc(N2CCN(Cc3ccccc3)CC2)c(S(=O)(=O)N2CCOCC2)c1 | -0.304% (inactive) | 
56 | CC(C)[C@H](NC(=O)OC(C)(C)C)[C@@H](O)CC(=O)OC(C)(C)C | -7.19% [at 11.4 µM] (inactive) | 
57 | CCc1ccc(OCC(=O)NNC(=O)CSc2ncnc3sc(C)c(C)c23)cc1 | -21.4% (inactive) | 
58 | O=C(N/N=C/c1ccccn1)c1ccco1 |  | 15.8 µM (active)
59 | Cc1cccc(CNc2ncncc2-c2cccnc2)c1 |  | 0.794 µM (active)
60 | CCOC(=O)c1c(NC(=O)CSc2nnc(C)s2)sc2c1CCCCC2 |  | 8.91 µM (active)
61 | COc1ccc(NC(=O)N2CC3(CCN(S(C)(=O)=O)CC3)C2)cc1 | -4.57% (inactive) | 
62 | CCCC(c1cc(C(C)(C)C)c(O)cc1C)c1cc(C(C)(C)C)c(O)cc1C | -12.3% [at 2.29 µM] (inactive) | 
63 | COC(=O)N1CCC2(CC1)CN(c1cccc(-c3ccccc3)c1)C2 | 2.46% (inactive) | 
64 | C=C[C@@]1(C)CC(=O)[C@@]2(O)[C@@]3(C)[C@@H](O)CCC(C)(C)[C@@H]3[C@H](OC(=O)CCN(C)C)[C@H](OC(C)=O)[C@@]2(C)O1 | 3.28% (inactive) | 
65 | COc1ccc(CNc2ccnc(-c3cccnc3)n2)c(OC)c1 |  | 0.316 µM (active)
